Biological target: CAMK2N1
Test: pooled miR-30 sensor sort-seq; sequence = guide strand
Conditions: shRNA
Also: reference of the scale not given here.

| Sequence | sensor-assay potency score (higher = more potent) |
| --- | --- |
| TCATCTTCAATAACAACCCGCT | 0.215 |
| TTCAGCACGTCATCAATCCTAT | -0.353 |
| TATCATCTTCAATAACAACCCG | -0.355 |
| TCTTCAATAACAACCCGCTTGC | -0.41 |
| TTTCAGCACGTCATCAATCCTA | -0.00921 |
| ATCTTCAATAACAACCCGCTTG | -0.788 |

Biological target: CAMKV
Test: as above
Conditions: shRNA

| Sequence | sensor-assay potency score (higher = more potent) |
| --- | --- |
| ATATCTGTCAGTCACCTCCGAT | -0.99 |
| TTTCATTGTTGAACTGAGCAGA | 0.188 |
| TTGAACTGAGCAGAAAATCTGC | 0.22 |
| TTAAACATACTGCCCTACCTTT | -0.684 |
| TAACACAAATAACAGGGTCTTA | -0.811 |
| TCACTGATGACAATCTTCGAGT | -1.01 |
| TTGCTTGTGTCTCGCTCCGAGT | -1.54 |
| TTGCCTGTCGTCTTGTCCTTGG | -0.405 |
| TTATAGTTCTTCTTGTCGCCCA | 0.464 |
| TATAGTTCTTCTTGTCGCCCAG | -0.36 |
| TATCTGTCAGTCACCTCCGATG | -0.879 |
| TTCTGGAACTTCTTGCAGGTGT | -0.129 |

Biological target: CAMSAP1L1
Test: as above
Conditions: shRNA

| Sequence | sensor-assay potency score (higher = more potent) |
| --- | --- |
| TACTTTTTCTATACTGACCATT | -0.4 |
| TACACTCTCGTTATCACCCGTG | 0.34 |
| TTGTTCATGACAACAGAGCTTA | 0.195 |
| TTCAACAGGTACATCAGCCTTT | 0.426 |
| TTGATTTCTTCAGTTTCTGGGC | -0.439 |
| TTATCCAGTACATGACAGCGTC | -0.641 |
| TTCACCACTTCAAACCACCAGA | -0.595 |
| TTCTGCTTTTTGATCATCCTTA | -0.157 |
| TTTTGCAGCATCACTCTTGAGA | -0.108 |
| TTGTATTATGTGCTTATTGGAT | -0.942 |
| TACTGTATCCATATCTTCCATT | -0.745 |

Biological target: CAPNS2
Test: as above
Conditions: shRNA

| Sequence | sensor-assay potency score (higher = more potent) |
| --- | --- |
| TAAAATCCATATCTCCATCTTC | -0.0154 |
| ATGACAGACACAATGCTCCGGC | -0.17 |
| TATACTGAGCTGCTGCAGCCTC | -0.467 |
| TAAAATTCACAATTCCTCCAAC | -0.361 |
| TTTGTGCTTAGAAAGGACTTTG | -0.468 |
| TTTGTTGAGAATATTCATCAGA | -0.0355 |
| ATACTGCTTATAAACACACTGC | -0.451 |
| TATCTCCATCTTCATTAGCATA | -1.87 |
| TTGATAGACACTTGAATCAGGC | -0.108 |
| TAGACACTTGAATCAGGCCATC | -1.43 |
| TAATTCAGCAGTAAAAGGCAGC | -0.377 |
